Screening data deposited in PubChem BioAssay by several laboratories.
A selection: hits, their analogues and other compounds. The true share with any hit is near 12%.
Lmaj promast – Leishmania major promastigote growth inhibition, primary screen. Leishmania major promastigotes, resazurin fluorescence viability. inhibition, % at 10 µM. hit rate 9% among 200,000. AID 1063, 2008; in the data active means inhibition above about 50%;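 further: promastigotes grown with compound for 44 hours at 28 °C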
Arbovirus inh – antivirals against arbovirus infection, primary screen, cell-based, full library, 10K replicate subset | arbovirus infection cell-based antiviral screen | inhibition, % at 10 µM | hit rate 0.37% among 200,000 | AID 1251, 2008; in the data active means inhibition above about 30%
CHOP inh – inhibitors of CHOP promoter induction, primary screen, cell-based, unfolded protein response, luciferase reporter; CHO-K1 CHOP-promoter luciferase, tunicamycin-induced, 15-18 h; inhibition, % at 10 µM; hit rate 3.8% among 220,000; AID 2732, 2010;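 active means compounds that reduced the stress-induced luciferase reporter signal by more than about 70% of percent inhibition, limit read from the data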;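 further: 0% = tunicamycin plus vehicle and 100% = wells without tunicamycin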
WT yeast gro inh – growth inhibition of WT strain, primary screen, mitochondrial fusion inhibitor project, WT and mutant strains, chemical genetic | mitochondrial fusion phenotypic screen | inhibition, % at 10 µM | hit rate 2.1% among 190,000 | AID 1362, 2008; in the data active means inhibition above about 58%; tested in S. cerevisiae
* hit, by the source's call; . = no result given.

SMILES	Lmaj promast	Arbovirus inh	CHOP inh	WT yeast gro inh
CCc1ccc([C@@H]2C[C@H]3CN(Cc4ccccc4OC)C(=O)[C@]34CCCN24)cc1	16	-9	28	29
COc1ccc(NC(=O)COc2ccc(CNCCCN3CCOCC3)cc2OC)cc1	-2	14	11	-20
CCCN1CCC(NC(=O)Nc2ccc(Br)cc2)CC1	3	-5	-1	13
COc1ccccc1NC(=O)CCSc1nc(C)cc(C)n1	-4	-6	0	9
Cc1cccc(NC(=O)c2cc(S(=O)(=O)c3ccccc3)ccc2Cl)c1	6	-3	-10	33
Cc1cccc(C(CC(=O)NCc2ccco2)c2ccccc2)c1O (configuration not stated)	11	0	-6	8
CC12CCC(C(=O)NCc3ccc4c(c3)OCO4)(C(=O)C1=O)C2(C)C (configuration not stated)	-2	-7	-6	2
Cc1c(Cl)c([N+](=O)[O-])nn1Cc1ccc(C(=O)N/N=C\c2ccccn2)o1	11	-11	73*	-2
CSCc1ccc(C(=O)NCc2ccc(F)cc2)cc1	56*	4	-7	0
CC1CCCN(C(=O)C2CCN(CC3CC=CCC3)CC2)C1 (configuration not stated)	94*	2	-14	0
Cc1nn(Cc2ccc([N+](=O)[O-])cc2)c(=O)n1-c1ccccc1	-3	5	-20	9
O=[N+]([O-])c1ccc(N2CCN(c3nc(-c4ccc(Cl)cc4)cs3)CC2)cc1	98*	-11	-3	-8
O=C(Nc1ccc2nn(-c3ccccc3)nc2c1)c1ccc2c(c1)OCCO2	2	-12	9	-6
CCc1nnc(NC(=O)CSc2nc3cc(OC)c(OC)cc3cc2C)s1	13	1	23	-1
CCC(=O)N1CCc2cc(S(=O)(=O)NC(Cc3ccccc3)C(=O)NC3CCCCC3)ccc21 (configuration not stated)	7	-2	8	-5
C=CCNCCOCCOc1ccc(C)cc1Br	99*	-24	21	-4
CC(C)N1C(=O)/C(=C\c2nc3ccccc3c(=O)[nH]2)c2ccccc21	100*	10	-37	38
CCCOc1ccc(CNCCCOCC)cc1OC	70*	-1	29	-1
COC(=O)C1=C(C)N(CC2CCCO2)C(=O)/C1=C\c1ccc(O)cc1 (configuration not stated)	22	12	31	-11
Cc1ccc(C(=O)NCCSc2ccc(Cl)cc2)cc1S(=O)(=O)Nc1ccccc1	97*	-25	79*	8
CCOc1ccc(C(=O)NNC2CC(=O)N(CCc3ccccc3)C2=O)cc1OC (configuration not stated)	63*	0	29	-2
CC/C(O)=C(\C#N)c1nnc2n1CCCCC2	-5	7	-28	-11
COc1ccc2nc(N=Nc3ccc(O)c4ccccc34)sc2c1	98*	-29	44	42
O=C(NCc1ccccn1)c1cc(-c2ccccc2Cl)nc2ccccc12	87*	4	28	-19
Cc1cc(C)nc(NC(=NCCc2c[nH]c3ccccc23)NC(=O)Nc2ccc(Cl)cc2)n1	73*	25	35	29
SMILES	Lmaj promast	Arbovirus inh	CHOP inh	WT yeast gro inh
COc1cc(Nc2ccccc2Cl)c([N+](=O)[O-])nc1[N+](=O)[O-]	83*	-9	-10	0
CCC(=O)N1CCN(c2ccccc2NC(=S)NC(=O)c2cccc([N+](=O)[O-])c2)CC1	61*	2	-4	23
CCn1c(N)nc2c1c(=O)n(C)c(=O)n2C	-4	-3	-26	6
O=C(O)C1CCCCC1C(=O)Nc1cc(C(F)(F)F)ccc1Cl (configuration not stated)	-14	14	-5	-26
Cc1ccc(NC(=S)N(Cc2ccc(Br)cc2)Cc2ccc(C(=O)O)cc2)cc1C	2	-11	8	67*
CC(=O)c1cccc(NC(=O)c2oc(C)nc2C)c1	72*	0	-3	-13
CCN(C(=O)COC(=O)c1cc(-c2cccc3ccccc23)nc2ccccc12)C1CCS(=O)(=O)C1 (configuration not stated)	-1	3	1	2
CSc1nc2cc(Oc3cccc(Cl)c3Cl)c(Cl)cc2[nH]1	.	-22	43	85*
Cc1ccc(C2c3c(oc4ccccc4c3=O)C(=O)N2c2nncs2)cc1 (configuration not stated)	.	.	31	.
Cc1nn(Cc2ccccc2)c2sc(C(=O)N3CCN(Cc4ccc5c(c4)OCO5)CC3)cc12	75*	-12	22	19
Cc1cccc(C(C)(C)C)c1OCCn1ccnc1	99*	5	26	9
O=C(Nc1nc(-c2ccccc2)cs1)c1ccc(S(=O)(=O)N2CCc3ccccc32)cc1	99*	20	13	18
CCC1Oc2ccccc2N(CC(=O)NCc2ccco2)C1=O (configuration not stated)	-6	-6	8	-7
O=C(Cc1ccc(Cl)cc1Cl)Nc1ccc(OC(F)F)c(Cl)c1	53*	22	95*	21
COc1ccc(CNCC(O)COc2cccc3c2OC(C)(C)C3)cc1 (configuration not stated)	86*	6	45	5
COc1cc(/C=C(/NC(C)=O)C(=O)O)cc(Cl)c1OCc1ccc(Br)cc1	.	.	6	.
COc1ccc(CCNCC2C(Oc3ccc(Cl)cc3)C(=O)N2c2ccccc2C)cc1OC (configuration not stated)	33	4	16	45
O=S(=O)(NC1=NCCC1)c1cccc(NS(=O)(=O)c2ccc(OC(F)(F)F)cc2)c1	54*	6	-8	-11
COc1cc(N/N=C/c2ccccc2O)ncn1	82*	-22	-3	8
CC1(C)Cc2ccccc2C(NNC(=O)c2ccccc2)=N1	-4	10	-5	-5
Cc1cc(NC(=O)CSc2nc(=O)cc(N)n2-c2ccc(Cl)cc2)no1	0	1	17	1
CCOC(=O)c1c(NC(=O)COC)sc2c1CCCC2	5	-4	86*	-8
CC1CC(N(C(=O)c2ccco2)c2ccccc2)c2ccccc2N1C(=O)c1ccco1 (configuration not stated)	62*	-8	18	16
CN1CCN(CCC(=O)Nc2ccc(OCc3ccccc3)cc2)CC1	82*	-26	-23	-27
Cc1ccc2c(c1)NC(=O)C(CC(=O)NCCCN1CCCCC1)O2 (configuration not stated)	-4	-1	14	-11
SMILES	Lmaj promast	Arbovirus inh	CHOP inh	WT yeast gro inh
Clc1ccc(CNc2ccccc2NCc2ccc(Cl)nc2)cn1	-8	-21	8	-17
CCc1nn2cc(C(=O)c3cc(C)ccc3O)cnc2c1-c1ccc(F)cc1	-5	7	19	9
CC(C)(C)CC(C)(C)NCC(O)COc1ccc2c(c1)CCC2 (configuration not stated)	100*	.	.	.
Cc1ccc(C)c(-c2cc(C(=O)Nc3nccs3)c3ccccc3n2)c1	14	18	48	61*
CCOC(=O)c1cnc(SC)nc1N	1	0	-9	7
Cc1cc(C(=O)CSc2n[nH]c(-c3ccccc3F)n2)c(C)n1Cc1cccs1	83*	20	4	-12
Cc1ccc(S(=O)(=O)N2CCC(C(=O)NCCc3ccccn3)CC2)cc1	4	-4	-2	-13
CC(=O)Nc1cc(ON=C(C)C)cc([N+](=O)[O-])c1	0	8	0	19
CC(C)(C)n1nnnc1C(c1ccc(C#N)cc1)N1CCCC2(CCCCC2)C1 (configuration not stated)	78*	2	50	18
